Source: PubChem BioAssay
Compounds with a hit are over-represented: about 2.4% of the library has one in this group of screens.
Pol beta inh: blocks human DNA polymerase beta activity; P06746; Pol beta primer extension/strand displacement, fluorescence kinetic; Potency, µM (series often up to 114 µM), most hits filed as inhibitors; 1.3% of 340,000 active
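Pol beta (10 nM) and compounds were preincubated 15 min at room temperature, then 50 nM substrate (final) started primer extension/strand displacement. Reads were taken at 0 and 10 min; concentration-response data were fitted to a four-parameter Hill equation.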
POLK inh: inhibitors of human DNA polymerase kappa; Q9UBT6; purified Pol kappa, fluorescent DNA synthesis assay, 10 min; Potency, µM (highest dose often 107 µM), hits mostly inhibitors; 0.53% of 400,000 active; AID 588579
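Pol kappa 10 nM + cpd, 15 min RT; start w/ substrate 50 nM final; fluorescence kinetic read, 0 and 10 min. Neg ctrl: buffer, no enzyme.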
POLH inh: DNA polymerase eta (human) inhibition | Q9Y253 | recombinant Pol eta, fluorescent DNA replication assay | Potency, µM (highest dose often 114 µM), most hits filed as inhibitors | 1.2% of 390,000 active | AID 588591
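Pol eta (10 nM) was preincubated with compounds for 15 min at room temperature, after which fluorescent replication substrate (50 nM final) was added to start the reaction. Fluorescence was read kinetically at 0 and 10 min.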
WRN inhibitor: blocks human WRN helicase. Q14191. WRN helicase unwinding, fluorescent forked duplex, kinetic. Potency, µM (doses to about 114 µM), hits mostly inhibitors. 0.46% of 360,000 active; also: nearly all actives have a fitted effect of over 55% in size
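Kinetic fluorescence helicase assay: unwinding of a quenched forked DNA duplex (100 nM final) with 2 mM ATP final raises red fluorescence (525/598 nm). Compounds sat 15 min at room temperature with 20 nM WRN beforehand.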
FEN1 inh: blocks human flap endonuclease 1 | Recombinant FEN1 flap cleavage, fluorescence, 15 min | Potency, µM (top dose mostly 114 µM), hits mostly inhibitors | 0.35% of 390,000 active; also: nearly all actives have a fitted effect of over 65% in size
Target sequence (P39748 whole entry, looked up): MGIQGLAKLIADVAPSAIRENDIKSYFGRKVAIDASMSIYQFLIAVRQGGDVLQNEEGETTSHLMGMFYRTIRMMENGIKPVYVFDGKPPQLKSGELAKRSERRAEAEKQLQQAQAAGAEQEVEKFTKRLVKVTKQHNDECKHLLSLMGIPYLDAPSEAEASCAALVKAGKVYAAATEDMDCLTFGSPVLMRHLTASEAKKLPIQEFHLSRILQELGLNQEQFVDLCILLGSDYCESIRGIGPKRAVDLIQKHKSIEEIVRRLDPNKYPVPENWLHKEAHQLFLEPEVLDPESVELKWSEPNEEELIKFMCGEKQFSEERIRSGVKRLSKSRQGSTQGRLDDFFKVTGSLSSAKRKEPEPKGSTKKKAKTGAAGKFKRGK
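Steps: FEN1 (10 nM) dispensed; compound added by pin tool; 15 min at room temperature; substrate added to 50 nM final; reads at 0 min and 15 min; data normalized and fitted (four-parameter Hill).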
POLI inh: blocks human DNA polymerase iota activity. Pol iota fluorescent replication assay, 10 min. Potency, µM (titrated, usually from 115 µM), most hits filed as inhibitors. 1% of 390,000 active. AID 588590
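Fluorescent replication assay read twice, at 0 min and 10 min after adding 50 nM (final) substrate. Enzyme (10 nM) and compounds were first incubated 15 min at room temperature; enzyme-free buffer wells were negative controls.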
Large screens that a line does not name were inactive. Calls follow the shape of the dose curve; as a rule, active = well fitted curve in the direction sought with a large enough effect; inconclusive = small, poorly fitted or top-dose-only effect, or another doubt; inactive = no such curve, though single readings can be large; an effect the other way counts as inactive or inconclusive.

Cc1noc(C)c1S(=O)(=O)NCCN1CCN(c2ccccc2)CC1	none
CC(C)C(NS(=O)(=O)c1ccccc1)C(=O)NC1CCCC1 (centres undefined)	POLI inh inconclusive
COc1ccc(F)cc1CN1CCN(c2cc(C)nc3c4c(C)cc(C)nc4nn23)CC1	none (no result: POLK inh, POLH inh, WRN inhibitor, FEN1 inh, POLI inh)
O=C(Cc1cccs1)N/N=C/C=C\c1ccco1	Pol beta inh inconclusive, POLK inh inconclusive, POLH inh 50µM, WRN inhibitor inconclusive, POLI inh inconclusive
CCOC(=O)Nc1cc2c(c(N)n1)N=C(c1ccccc1)CN2	POLH inh inconclusive, WRN inhibitor 56µM, FEN1 inh inconclusive, POLI inh inconclusive (no result: Pol beta inh)
CC(=O)NCCNc1nc2cc(-c3ccc4c(ccn4C)c3)sc2c(=O)n1C	none (no result: Pol beta inh, POLK inh, POLH inh, FEN1 inh, POLI inh)
CCn1c(SCC(=O)N/N=C/C=C\c2ccco2)nc2ccccc21	Pol beta inh 17.8µM, POLH inh inconclusive, POLI inh inconclusive
C#CCOCCOCCOCCNc1nc(N2CCN(C(=O)[C@H](CCCN=C(N)N)n3cc(C(N)[C@@H](C)CC)nn3)CC2)nc(N2CCN(C(=O)[C@H](CCC(=O)O)n3cc([C@@H](N)[C@H](C)CC)nn3)CC2)n1 (some centres undefined)	none (no result: Pol beta inh)
COc1cc(C(Nc2ccccn2)c2ccc3ccc(C)nc3c2O)cc(OC)c1O (centres undefined)	WRN inhibitor 32µM
COc1cccc(C(C(=O)NC2CCCCC2)N(C(=O)c2cccs2)c2ccc3c(c2)OCO3)c1 (centres undefined)	none
COC(=O)c1c(NC(=O)c2ccoc2C)sc2c1CCC2	Pol beta inh 22.4µM, POLK inh inconclusive, POLH inh inconclusive, POLI inh inconclusive
Cc1ccc(C2CC(=O)N3CN(c4ccc(Br)cc4)CSC3=C2C#N)o1 (centres undefined)	Pol beta inh 32µM, POLI inh inconclusive
COc1cc(NC(=O)c2ccnc(N)c2)cc(C(=O)Nc2cccc(C(F)(F)F)c2)c1	FEN1 inh inconclusive, POLI inh inconclusive
O=C(NCCCO)Nc1ccc2nc(-c3ccco3)c(-c3ccco3)nc2c1	Pol beta inh 1.8µM (no result: POLK inh, POLH inh, WRN inhibitor, FEN1 inh, POLI inh)
Cc1nn(-c2ccccc2)c(C)c1C(=O)NCc1cccs1	none
Cn1c2ccccc2c(=O)c2c(=O)n(C3CCCCCC3)c(C3CCCCC3)nc21	POLH inh inconclusive
COc1cc(/C=C\C(=O)O)cc(S(=O)(=O)N2CCCCCC2)c1OC	none
CNc1ccc(Br)cc(C(=O)/C=C/c2cccc(OC)c2)c1=O	POLK inh inconclusive, POLH inh 16µM, FEN1 inh inconclusive, POLI inh inconclusive
COc1cc2nc(N3CCNCC3)nc(N)c2cc1OC	Pol beta inh inconclusive, POLK inh inconclusive, POLH inh inconclusive, WRN inhibitor inconclusive, FEN1 inh 56.2µM
Cc1cccc(Cn2nnc(C(=O)Nc3cc(C)ccc3C)c2N)c1	none (no result: WRN inhibitor)
Cc1ccc(CC#N)c(-c2c(CC#N)ccc(C)c2C)c1C	none (no result: Pol beta inh, POLK inh, FEN1 inh, POLI inh)
COc1cc(C2CC(=O)N3CN(c4ccccc4C)CSC3=C2C#N)cc(OC)c1OC (centres undefined)	none (no result: POLK inh, POLH inh, WRN inhibitor, FEN1 inh, POLI inh)
Cc1cc(C)c2oc(-c3ccc(C)c(NC(=O)/C=C/c4ccco4)c3)nc2c1	Pol beta inh inconclusive, POLH inh inconclusive, FEN1 inh inconclusive, POLI inh 22µM (no result: WRN inhibitor)
O=C(O)C1CCCN1C(=O)OCC1c2ccccc2-c2ccccc21 (centres undefined)	none
CCc1ccccc1NS(=O)(=O)c1ccc2[nH]cc(C(=O)NCC3CCCO3)c(=O)c2c1 (centres undefined)	POLH inh inconclusive
O=C(N/N=C/c1cccs1)c1ccc2nc[nH]c2c1	none
CC(C)(C)c1ccc(C(=O)N/C(=C\c2ccco2)C(=O)Nc2ccccc2C(=O)O)cc1	Pol beta inh inconclusive, POLK inh inconclusive, POLH inh 35µM, POLI inh inconclusive
Cn1ncc(N=Cc2c(O)ccc3ccccc23)c1C(=O)Nc1cccc(Cl)c1	POLH inh 50µM, WRN inhibitor inconclusive, POLI inh inconclusive
CCOC(=O)C1=C(Cc2ccc(OC)cc2)C(=O)c2ccccc2C1=O	POLH inh inconclusive, WRN inhibitor 50.1µM, FEN1 inh inconclusive, POLI inh inconclusive
NC(=O)C(CC(=O)O)NC(=O)[C@@H]1CCOc2c(I)cc([N+](=O)[O-])cc2C(=O)N[C@@H](CCC(=O)O)C(=O)N[C@@H](CO)C(=O)N1 (some centres undefined)	POLK inh inconclusive, POLH inh inconclusive, POLI inh inconclusive
COc1cc(NC(=O)c2ccc([N+](=O)[O-])o2)ccc1NC(=O)c1ccco1	Pol beta inh 0.35µM
